Results filed as inconclusive are left out. The source made the active and inactive calls. Unless noted, calls follow the shape of the dose curve; as a rule, active = well fitted cell-killing curve with a large enough effect; inconclusive = small, poorly fitted or top-dose-only effect, or effect the other way; inactive = no such curve, though single readings can be large or run the other way.
How the values were obtained:
[1] = Quantitative High-Throughput drug screen in 47 multiple myeloma cell lines against the NCATS MIPE library collection: KMS28PE_JCRB cell viability assay (AID 1918983); also: potency is read from the fitted curve at half-maximal effect; nearly all actives have a fitted effect of over 35% in size
How it was run: (§1)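 Myeloma cells (500/well) treated with MIPE 4.0 compounds for 48 h at 37 °C, 5% CO2. Viability read as ATP via CellTiter-Glo luminescence after 5 min at RT; DMSO-only wells = 100%, media-only = 0% viability.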

[2] = Quantitative High-Throughput drug screen in 47 multiple myeloma cell lines against the NCATS MIPE library collection: KMS34_JCRB cell viability assay (AID 1918985); also: potency is read from the fitted curve at half-maximal effect; nearly all actives have a fitted effect of over 40% in size
How it was run: as §1

[3] = Quantitative High-Throughput drug screen in 47 multiple myeloma cell lines against the NCATS MIPE library collection: OCIMY7_PLB cell viability assay (AID 1918987); also: potency is read from the fitted curve at half-maximal effect; nearly all actives have a fitted effect of over 65% in size
How it was run: as §1

[4] = Quantitative High-Throughput drug screen in 47 multiple myeloma cell lines against the NCATS MIPE library collection: OCIMY5_PLB cell viability assay (AID 1918988); also: potency is read from the fitted curve at half-maximal effect; nearly all actives have a fitted effect of over 65% in size
How it was run: as §1

[5] = Quantitative High-Throughput drug screen in 47 multiple myeloma cell lines against the NCATS MIPE library collection: OPM1_PLB cell viability assay (AID 1918989); also: potency is read from the fitted curve at half-maximal effect; nearly all actives have a fitted effect of over 40% in size
How it was run: as §1

[6] = Quantitative High-Throughput drug screen in 47 multiple myeloma cell lines against the NCATS MIPE library collection: SKMM1_PLB cell viability assay (AID 1919863); conditions: SKMM1 myeloma viability, CellTiter-Glo ATP, 48 h; viability: stronger effect = lower value; also: potency is read from the fitted curve at half-maximal effect; nearly all actives have a fitted effect of over 35% in size
How it was run: as §1

[7] = Quantitative High-Throughput drug screen in 47 multiple myeloma cell lines against the NCATS MIPE library collection: U266_ATCC cell viability assay (AID 1919864); also: potency is read from the fitted curve at half-maximal effect; nearly all actives have a fitted effect of over 35% in size
How it was run: as §1

[8] = Quantitative High-Throughput drug screen in 47 multiple myeloma cell lines against the NCATS MIPE library collection: XG6_PLB cell viability assay (AID 1919865); also: potency is read from the fitted curve at half-maximal effect; nearly all actives have a fitted effect of over 40% in size
How it was run: as §1

[9] = Quantitative High-Throughput drug screen in 47 multiple myeloma cell lines against the NCATS MIPE library collection: XG1_PLB cell viability assay (AID 1919866); also: potency is read from the fitted curve at half-maximal effect; nearly all actives have a fitted effect of over 35% in size
How it was run: as §1

[10] = Quantitative High-Throughput drug screen in 47 multiple myeloma cell lines against the NCATS MIPE library collection: VP6_DJ cell viability assay (AID 1919867); also: potency is read from the fitted curve at half-maximal effect; nearly all actives have a fitted effect of over 40% in size
How it was run: as §1

[11] = Quantitative High-Throughput drug screen in 47 multiple myeloma cell lines against the NCATS MIPE library collection: UTMC2_PLB cell viability assay (AID 1919868); conditions: CellTiter-Glo ATP luminescence, 48 h; viability (% of DMSO control): at 45.8 µM (top of the series) unless noted; also: potency is read from the fitted curve at half-maximal effect; nearly all actives have a fitted effect of over 55% in size
How it was run: as §1

[12] = Quantitative High-Throughput drug screen in 47 multiple myeloma cell lines against the NCATS MIPE library collection: PE2_PLB cell viability assay (AID 1919869)
How it was run: as §1

[13] = Quantitative High-Throughput drug screen in 47 multiple myeloma cell lines against the NCATS MIPE library collection: OPM2_DSMZ cell viability assay (AID 1919872); also: potency is read from the fitted curve at half-maximal effect; nearly all actives have a fitted effect of over 30% in size
How it was run: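 Primary qHTS used for cherry-picking: cells at 500/well, library compounds for 48 h (37C, 5% CO2), luminescent ATP assay.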

[14] = Quantitative High-Throughput drug screen in 47 multiple myeloma cell lines against the NCATS MIPE library collection: KMS11_JCRBsus cell viability assay (AID 1919873); also: potency is read from the fitted curve at half-maximal effect; nearly all actives have a fitted effect of over 50% in size
How it was run: as §1

[15] = Quantitative High-Throughput drug screen in 47 multiple myeloma cell lines against the NCATS MIPE library collection: KMS28BM_JCRB cell viability assay (AID 1919874)
How it was run: as §1

[16] = qHTS drug screen for cell cycle checkpoint inhibitors in PARPi-resistant BRCA-mutant ovarian cancer cell lines. (AID 1963452; calls by dose curve); conditions: PEO1/OlaR viability, CellTiter-Glo luminescence, 96 h, stronger effect = lower value
How it was run: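 PEO1, PEO4 and PEO1/OlaR ovarian cancer cells, 600 per well, exposed 96 h at 37C to a dilution series. Viability read by CellTiter-Glo luminescence, normalized to DMSO and empty wells; activity summarized as Z-AUC.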

[17] = Quantitative High-Throughput drug screen in 47 multiple myeloma cell lines against the NCATS MIPE library collection: PCM6_Riken cell viability assay (AID 1919870); also: potency is read from the fitted curve at half-maximal effect; nearly all actives have a fitted effect of over 30% in size
How it was run: as §1

[18] = Quantitative High-Throughput drug screen in 47 multiple myeloma cell lines against the NCATS MIPE library collection: RPMI8226_ATCC cell viability assay (AID 1919871); also: potency is read from the fitted curve at half-maximal effect; nearly all actives have a fitted effect of over 30% in size
How it was run: as §1

[19] = qHTS for identification of novel therapeutic agents for treatment of microphthalmiaassociated transcription factor (MiT) renal cell carcinoma (RCC) (AID 1963991; calls by dose curve; also: potency is read from the fitted curve at half-maximal effect); conditions: CellTiter-Glo, 48 h; for z-score: stronger effect = lower value
How it was run: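 Three TFE3-fusion RCC cell lines (UOK109, UOK124, UOK145), 500 cells/well, were exposed to the 1912-compound MIPE 4.0 library for 48 hours at 37 C. Viability was read by CellTiter-Glo luminescence, normalised to DMSO (100%) and empty wells (0%), with 11-concentration curve fits.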

[20] = measured here: PEO1 parental Z-AUC

Nc1ccc(C(=O)c2cc3c(ccc4ccccc43)[nH]2)cc1
inactive: Z-AUC [16] -0.0185
-0.727: Z-AUC [16, 20]
active: Potency [1] 9.35 µM | Potency [2] 4.18 µM | Potency [3] 743 nM | Potency [4] 2.64 µM | Potency [5] 7.43 µM | Potency [6] 2.96 µM | Potency [7] 14.8 µM | Potency [8] 662 nM | Potency [9] 662 nM | Potency [10] 3.72 µM | Potency [11] 9.35 µM | Potency [12] 2.96 µM | Potency [13] 6.62 µM | Potency [14] 743 nM | Potency [15] 935 nM
-0.792: Z-AUC ([16]; measured here: PEO4 Z-AUC)

Cc1cc(CN2CCN(c3c(Br)cnc4nc(-c5ccc(N6CCN(C)CC6)cc5)[nH]c34)CC2)no1
active: Potency [1] 20.9 µM | Potency [2] 5.9 µM | Potency [3] 1050 nM | Potency [4] 7.43 µM | Potency [5] 4.18 µM | Potency [7] 16.6 µM | Potency [8] 2350 nM | Potency [9] 2090 nM | Potency [10] 3.32 µM | Potency [11] 10.5 µM | Potency [12] 6.62 µM | Potency [17] 3320 nM | Potency [18] 29.6 µM | Potency [13] 18.7 µM | Potency [14] 1050 nM | Potency [15] 2960 nM
inactive: Z-AUC [16] 0.133
-0.2: Z-AUC ([16]; measured here: PEO4 Z-AUC)
0.0389: Z-AUC [16, 20]

Cc1c(CN2CCN(S(C)(=O)=O)CC2)sc2c(N3CCOCC3)nc(-c3cnc(N)nc3)nc12
active: Potency [1] 0.0209 µM | Potency [2] 0.0372 µM | Potency [4] 0.0526 µM | Potency [5] 0.0662 µM | Potency [7] 0.118 µM | Potency [8] 66.2 nM | Potency [9] 46.9 nM | Potency [10] 0.0235 µM | Potency [11] 0.0264 µM | Potency [12] 0.0372 µM | Potency [17] 418 nM | Potency [18] 0.0166 µM | Potency [13] 0.105 µM | Potency [15] 13.2 nM | Potency ([19]; TFE3-RCC UOK109 viability, active = Z-AUC below -0.8 in all three lines) 83.3 nM
0.402: Z-AUC ([16]; measured here: PEO4 Z-AUC)
-2.46: z-score ([19]; TFE3-RCC viability, measured here: UOK145 Z-AUC)
0.564: Z-AUC [16, 20]
-2.2: z-score ([19]; TFE3-RCC UOK109 viability, measured here: UOK109 Z-AUC)
-2.43: z-score ([19]; TFE3-RCC viability, measured here: UOK124 Z-AUC)
inactive: Z-AUC [16] 0.0284

COC(=O)Nc1nc2ccc(C(=O)c3ccc(F)cc3)cc2[nH]1
active: Potency [1] 1.66 µM | Potency [2] 0.935 µM | Potency [3] 296 nM | Potency [4] 0.469 µM | Potency [5] 0.59 µM | Potency [6] 0.469 µM | Potency [8] 469 nM | Potency [9] 332 nM | Potency [10] 0.935 µM | Potency [17] 743 nM | Potency [18] 1.87 µM | Potency [13] 0.935 µM | Potency [14] 296 nM | Potency [15] 332 nM
-1.13: Z-AUC ([16]; measured here: PEO4 Z-AUC)
inactive: Z-AUC [16] -0.379
-1.33: Z-AUC [16, 20]

Source: PubChem BioAssay (NCATS)
